High-throughput results (PubChem BioAssay)
DUSP3 inh – blocks the human dual specificity phosphatase VHR1; P51452; recombinant VHR phosphatase, colorimetric substrate read-out; inhibition, % at 20 µM; hit rate 0.7% among 50,000; in the data active means inhibition above about 60%
Target sequence (P51452 whole entry, looked up): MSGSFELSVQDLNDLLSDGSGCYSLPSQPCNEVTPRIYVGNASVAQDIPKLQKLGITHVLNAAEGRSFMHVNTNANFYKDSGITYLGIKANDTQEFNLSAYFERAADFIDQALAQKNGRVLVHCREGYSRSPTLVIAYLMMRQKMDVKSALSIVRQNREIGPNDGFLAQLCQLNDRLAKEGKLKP
* marks the source's active call; other numbers are inactive results. This is one part of a sample in which hits are shown more often than they occur.

What do the screens show for `CCCOc1ccccc1C1NC(=O)c2c(sc3c2CCCC3)N1` (configuration not stated)?
DUSP3 inh: 25

What do the screens show for `O=C(/C=C/c1ccco1)NCCCCNC(=O)/C=C/c1ccco1`?
DUSP3 inh: 26

Results for Cc1cc(Cl)ccc1OC(C)C(=O)Nc1ccc(Cl)c([N+](=O)[O-])c1 (configuration not stated) ?
DUSP3 inh: 0

Results for COc1cc(/C=C2\SC(N3CCC(C)CC3)=NC2=O)cc(OC)c1OC ?
DUSP3 inh: 77

What do the screens show for `CCN(CC)CCCCOc1c(OC)cccc1OC`?
DUSP3 inh: -2

Results for C=CCN1C(=O)/C(=C\C=C\c2ccccc2)SC1=S ?
DUSP3 inh: -26

Results for C=CCN1C(=O)/C(=C\c2ccc3c(c2)OCO3)SC1=Nc1ccccc1 ?
DUSP3 inh: -15

How did COc1ccc(-c2nc(NC(=O)c3ccco3)sc2-c2ccc(OC)cc2)cc1 do in these assays?
DUSP3 inh: -15

What do the screens show for `COc1cccc(Nc2cc(=O)n(-c3ccccc3)c3ccccc23)c1`?
DUSP3 inh: 12

What do the screens show for `CC1CCc2c(sc(NC(=O)c3cccc(C(=O)O)c3)c2C(N)=O)C1` (configuration not stated)?
DUSP3 inh: 78*

How did CCCC1=NN2C(=N)/C(=C/c3ccc(-c4ccc(F)cc4)o3)C(=O)N=C2S1 do in these assays?
DUSP3 inh: 109*

How did CCOc1cccc(C2CC(=O)Nc3c2cc(Br)c2ccccc32)c1 (configuration not stated) do in these assays?
DUSP3 inh: -3

Results for COc1cccc(/C=C2\SC(=O)N(CCC(=O)Nc3ccc(Br)cc3)C2=O)c1 ?
DUSP3 inh: -25

Results for COc1ccc(C2CC(=O)C3=C(C2)Nc2ccccc2NC3c2cccc(OC)c2OC)cc1OC (configuration not stated) ?
DUSP3 inh: -1

What do the screens show for `O=C1CC(c2ccccc2)CC(O)=C1C=Nc1ccc(Br)cc1` (configuration not stated)?
DUSP3 inh: -7

Results for Fc1c(F)c(C(F)(F)F)c(F)c(F)c1Oc1cccc2cccnc12 ?
DUSP3 inh: 98*

How did Cc1ccc(N2NC(=O)/C(=C/c3ccc(C)c([N+](=O)[O-])c3)C2=O)cc1Cl do in these assays?
DUSP3 inh: -13

How did O=C(O)CC(Cc1ccc(Br)cc1)C(=O)O (configuration not stated) do in these assays?
DUSP3 inh: -11

How did COc1cc(/C=N/O)ccc1OCc1ccc(Cl)cc1 do in these assays?
DUSP3 inh: 105*

What do the screens show for `CCOc1cc(/C=C2/SC(=O)NC2=O)ccc1OCc1ccc(Cl)cc1`?
DUSP3 inh: -6

Results for O=C1c2ccccc2CCC1C1(O)C(=O)Nc2ccccc21 (configuration not stated) ?
DUSP3 inh: -1

How did O=c1[nH]c(=S)n(-c2ccc(Cl)c(Cl)c2)c(O)c1/C=C1/C=Nc2ccccc21 do in these assays?
DUSP3 inh: -3

How did COc1cc(C(=O)O)c(-n2c(C)ccc2C)cc1OC do in these assays?
DUSP3 inh: 12

How did O=C(COc1ccccc1Cl)Nc1nc(-c2ccccc2)cs1 do in these assays?
DUSP3 inh: -8

Results for Cc1ccc(S(=O)(=O)N2CCN(C(=O)c3cccnc3)CC2)cc1 ?
DUSP3 inh: 10

Results for CCOC(=O)c1c(NC(=O)c2ccc(Cl)c(Cl)c2)sc(C(=O)Nc2ccccc2F)c1C ?
DUSP3 inh: -12

Results for N/C(=N\c1nc(C(F)(F)F)cc(=O)[nH]1)Nc1cccc2ccccc12 ?
DUSP3 inh: 35

Results for COc1ccc(C2CC(=O)Nc3c2cc(Br)c2ccccc32)cc1OC (configuration not stated) ?
DUSP3 inh: 67*

What do the screens show for `Cc1ccc([N+](=O)[O-])cc1S(=O)(=O)n1nnc2ccccc21`?
DUSP3 inh: -19

Results for Cc1ccnc(NC(=O)COc2ccc(Cl)c(C)c2)c1 ?
DUSP3 inh: -6

What do the screens show for `CCOC(=O)c1c(N)sc(C)c1-c1ccc(CC(C)C)cc1`?
DUSP3 inh: 64*

What do the screens show for `Cc1ccc(C)n1-c1cc(C(=O)O)ccc1Cl`?
DUSP3 inh: 83*

What do the screens show for `O=C1C=C(NCc2ccc(F)cc2)CC(c2ccccc2)C1` (configuration not stated)?
DUSP3 inh: -1

How did Cc1ccc(OCC(=O)N2CCN(c3ccc([N+](=O)[O-])cc3)CC2)cc1 do in these assays?
DUSP3 inh: 0

Results for Cn1cccc1/C=C1/C(=O)NC(=S)N(c2ccc(Cl)cc2)C1=O ?
DUSP3 inh: 70*

What do the screens show for `COc1cc(/C=C2\C(=O)NC(=S)N(c3ccc(Br)cc3)C2=O)ccc1OCC(=O)O`?
DUSP3 inh: 70

Results for COc1ccccc1/C=C1\SC(=S)N(c2cccc(C)c2)C1=O ?
DUSP3 inh: -104
